Data from PubChem BioAssay AID1508600 (Functional Genomics Laboratory (NCATS/FGL), 2020).
Out of some 53,000 sequences screened, about 3,700 (7%) were called active.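 The calls were made as follows: active = gene knockdowns whose robust z-score for IL-1 alpha signal is at least 2 or at most -2, so actives lie on both sides; inactive = the rest.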 Shown is part of a subset that was picked to be rich in actives.

assay: Components of the Cytosolic LPS Sensing Pathway: Gene Identification via Genome-wide siRNA Screen; settings: RAW264.7 macrophages, IL-1a HTRF, actives lie on both sides, screened at 100 nM (by protocol), cells primed 5 h with Pam3CSK4 first;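 also: robust z of the log signal after scaling to non-targeting control siRNA wells of the plate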
Procedure, shortened: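 Mouse macrophage line RAW264.7 is transfected with siRNA (100 nM final), grown 48h, primed with TLR ligand Pam3CSK4 5 h and given intracellular LipidA 24 h. IL-1a in supernatant is read by HTRF and viability by luminescence.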

Row | Sequence | z-score
1 | GCAGGUUGCACCAUGUAGATT against Slc25a42 | 0.701 (inactive)
2 | CGUGGUCUUCACGAUUGGATT against Pde4c | 3.71 (active)
3 | GCGAUGAUGAAAGCUCAGUTT against Atad1 | -2.36 (active)
4 | GCAUGAGUUAUCAUAAUCATT against Itgb2 | 1.04 (inactive)
5 | CCUCUGUGAUUUCAUUCUUTT against Hhip | -0.991 (inactive)
6 | GGCAAAGUGAGUAAGACAGTT against Habp2 | 0.0806 (inactive)
7 | CCAGAUCGGGAAAAAGGGUTT against Tsn | -2.04 (active)
8 | GGACACAGAUUAAUCAAGATT against Iftap | 0.144 (inactive)
9 | GGAAUGAAACCAAGUAUAATT against Calcb | 0.853 (inactive)
10 | GCGAUCUAGAAAUUGACAATT against St13 | -0.59 (inactive)
11 | CCAGUGGUAUGAGGUUGAATT against Cpne3 | 0.238 (inactive)
12 | GGCUAUUUAUAAGUCCAGUTT against Uso1 | -0.307 (inactive)
13 | CCACUAUUAAACUUCUCAATT against Pex3 | 0.32 (inactive)
14 | GGAGGAAAGAAAAGAUCCATT against Tie1 | -0.102 (inactive)
15 | GGCAUGAGGGCAAAUGAAATT against 4933434M16Rik | -0.707 (inactive)
16 | GGAUGUUGUGGGAAAUGACTT against Plaat1 | -0.27 (inactive)
17 | CCAGCAUUAUCCAUAUCAATT against Nat2 | 0.786 (inactive)
18 | GCUCUACCCUGAAGAUAUATT against Immt | 2.44 (active)
19 | GGUUCUACCUCAAGAUGUUTT against Srd5a2 | 0.0188 (inactive)
20 | CCUGCGUUGACCAAUCAGATT against C2cd2l | -1.26 (inactive)
21 | GGUAUUUCAGAUAACCUGGTT against Bbs12 | 2.9 (active)
22 | GGAUUUUCACCAACAGCCUTT against Gh | 0.046 (inactive)

Row | Sequence | z-score
23 | GUCUUUGGAAAUCUACUCATT against Olfr1189 | -1.21 (inactive)
24 | CCAUUGUUUGACUCAAAACTT against Gjc3 | 0.62 (inactive)
25 | CCAAAGCUAGGUCAUUUUATT against Slc31a2 | 0.72 (inactive)
26 | GGGCCCAGGCUAAAAUAAATT against Cfap100 | 0.367 (inactive)
27 | CCAUUGAACAGCAGAUUGGTT against Atp7a | 0.81 (inactive)
28 | GCUUCGAAGCAACAUCCGATT against Rims3 | -0.00729 (inactive)
29 | GGACACUAUCCGUGCAUCUTT against Tsg101 | -1.13 (inactive)
30 | GGUAUUGGAUCAUUUACAATT against Nae1 | -0.0968 (inactive)
31 | GCCACUGUUGUGUAAACUATT against Rap2a | 2.01 (active)
32 | GGUAUGAUGGGAAAUUUUUTT against Tmod2 | 1.07 (inactive)
33 | GGAGAGGAACAGGAACAGATT against Ankrd9 | 0.557 (inactive)
34 | GCAUAGCUAACUCAGCAUATT against Map2k2 | 1.09 (inactive)
35 | GUUAGAUGCCCUCAAGUUCTT against Trappc6a | -0.857 (inactive)
36 | GGAACACAUUGGGUAUGCCTT against Sac3d1 | -0.575 (inactive)
37 | GUUGGUAGAUUCAGUUUUCTT against Vmn1r89 | 1.88 (inactive)
38 | GGAACAGUCCUACUGAUAUTT against Cdkn1a | -0.271 (inactive)
39 | GGAGGACGUGAACUUUGACTT against Stk32c | 0.648 (inactive)
40 | GGACAGCAGCAACAACAUCTT against Dnase1l3 | -2.04 (active)
41 | GGGAGAACCAGCACAACAUTT against Cavin2 | -1.8 (inactive)
42 | GGAUCAUCUAUACAGCACATT against Tgfb1i1 | -1.85 (inactive)
43 | GGUCUUCAUGGUCAAAGUGTT against Fzd10 | 2.11 (active)
44 | GGAUCCUGAAACAGUUCAATT against Atm | -0.218 (inactive)

Row | Sequence | z-score
45 | CGAUGUGGACGAGAAGCUATT against Asap2 | -0.702 (inactive)
46 | GCCUGCUAUUUAAUUCAUATT against Fam168a | -0.671 (inactive)
47 | GGUGUUUGUGACUCUGGGUTT against Mc4r | 2.77 (active)
48 | CCUGAUCCUCAGUUUGGUGTT against Prl | 0.129 (inactive)
49 | GGUUAUCUUUGGGACUUAATT against Lrmp | -1.66 (inactive)
50 | GGCCAAUCCACGAAAGCAUTT against Strip1 | -0.958 (inactive)
51 | CCAAGUCGGACUUACGGUUTT against Cnpy3 | -1.65 (inactive)
52 | GGAGCUGGAGAAGUUACUUTT against Amigo3 | 2.06 (active)
53 | GGACGUAUAUCCUUUUAUGTT against Spaar | -0.151 (inactive)
54 | GCCUAUUCUAUCGAUAACCTT against Cdh23 | 0.801 (inactive)
55 | GCUGUUUUCUUUCCAUUUCTT against Olfr981 | -1.1 (inactive)
56 | GGCAUUGGCAUUUUUAUAGTT against 9530056K15Rik | -0.879 (inactive)
57 | CCCACGAGGGAUAUAUCUGTT against Cd3d | -0.994 (inactive)
58 | CCUUGUGUAUGAAAUACUUTT against Taf1b | -0.282 (inactive)
59 | GCCAAACACUCGACUCUAATT against Gm11733 | -0.823 (inactive)
60 | UCAGGUCGCUGCUAAACUCTT against Ccdc57 | -1.26 (inactive)
61 | GCUGAGGCAUAAAAACGAGTT against Atad3a | -0.643 (inactive)
62 | CCUGCUUACCAAAGAAUCCTT against Klf11 | -0.884 (inactive)
63 | GAGAGAGACAAUCCUGAAGTT against Klra22 | -0.0539 (inactive)
64 | GGCUGUCAUACUUUCAGGGTT against Hyal5 | 2.51 (active)
65 | GGAUGAGGGAACGUACAUUTT against Il18r1 | 5.74 (active)
66 | GGACCUAUUACCUCAAUGATT against Spatc1l | -2.59 (active)

Row | Sequence | z-score
67 | CCUCUUAUCUCGAACAUUATT against Dsn1 | 0.95 (inactive)
68 | GGACUGAGGAGAGCAAUAUTT against Cts6 | -1.29 (inactive)
69 | GGGUGAAGAGAGAUGAAAATT against Krt82 | 1.64 (inactive)
70 | GGAGAAAAUACAACUGUGATT against Ctrc | -1.05 (inactive)
71 | GGAUGCCUUCUAUACACUATT against Hras | -1.33 (inactive)
72 | GGACGACAACGACAUCAUGTT against Sfrp2 | 0.475 (inactive)
73 | GGACAAGAACCUGAAGCGGTT against Cdk5r1 | -0.355 (inactive)
74 | GGGACUCGGGCAGUAUUCATT against Tgm5 | -0.185 (inactive)
75 | GGGCCAUGAUAGGACACACTT against Nme4 | 2.97 (active)
76 | GGAACGACAAUAAAGCUUATT against Ninj1 | 0.029 (inactive)
77 | GGAUAAGAAACACAAGAAGTT against Srrm1 | 2.04 (active)
78 | GCUGGUGCAUUACUGAGGUTT against Olfr69 | 0.434 (inactive)
79 | GCUUAUAUGGCCUGAGAGATT against Tmem199 | -0.74 (inactive)
80 | GGAGAAAGAUGUUUACCGATT against Hyal2 | -0.533 (inactive)
81 | CCAAGUUCAUUCUUUUUGCTT against Cobll1 | 1.2 (inactive)
82 | GGGUCAAGUUUACAGAUGATT against Luc7l | 0.0159 (inactive)
83 | CAGCGAUCCAAGUACCUGGTT against Mbp | 0.568 (inactive)
84 | GGUCUUAGAUAAUGUUAGATT against Gpr26 | 0.718 (inactive)
85 | GGCGCAUUACCAGAGCUUCTT against Tnpo2 | -0.425 (inactive)
86 | GCUCUGCUAACUUACAUCUTT against Mtmr11 | 1.75 (inactive)
87 | CGAAUGUCCUGGAAGCAAATT against Olfr142 | -0.0904 (inactive)
88 | GGACAUUGAGGAUUAUGUCTT against Med24 | 0.332 (inactive)

Row | Sequence | z-score
89 | GGAGAGAGACACAAGCUUGTT against Map7d1 | 1.07 (inactive)
90 | GAUUUCAAGAUCCAGACUCTT against Riiad1 | -0.435 (inactive)
91 | GCACCAUUCUAGGAGUCAUTT against Lonp2 | -0.504 (inactive)
92 | GGUCUUCUGAAGAUGGCGUTT against Pja2 | 1.39 (inactive)
93 | GCCUCAUCGUCAUCGCCAATT against Gpbar1 | -0.897 (inactive)
94 | GGAGAACCGUAACAACAACTT against Cacna1a | 0.692 (inactive)
95 | GGGUAGGAGGAAAGUGUUCTT against Olfr1093 | 1.55 (inactive)
96 | GGAACCUUCUCCAAAGCAATT against Rpgrip1 | -2.45 (active)
97 | GGAGGUGCUAACCUAACAGTT against Ggh | -1.1 (inactive)
98 | GGCCAUGAUUGUGUUUCAGTT against Tspan8 | 1.76 (inactive)
99 | GGUUUUUUGUAGCAAACAGTT against Phc2 | -2.7 (active)
100 | GGCUCAGUGAGUUUCAGAATT against Snx25 | 3.66 (active)
101 | GGGUCUCAAAGCAGUUUUUTT against Rhoj | 3.99 (active)
102 | GCCUUCUGAUUCAUUUUCUTT against Naa38 | 0.525 (inactive)
103 | GGAGUCUCUGAAGAAAACATT against Hus1 | -0.596 (inactive)
104 | GAUGCGGCUCCUUGGAAUUTT against Slc51b | 2.38 (active)
105 | GUUUUGUUUCAGAGCAGAATT against Olfr900 | -0.134 (inactive)
106 | GGUGCCCAUGCUUGUAGGATT against Cstdc1 | 2.03 (active)
107 | GCAAGUGUUAGAACACAAGTT against Cish | 0.823 (inactive)
108 | GGAGCUCUCAUCCUACUAUTT against Eif4ebp3 | -0.0855 (inactive)
